Compound activity deposited in PubChem BioAssay by National Center for Advancing Translational Sciences (NCATS).
p53null 39C tox: p53 null cell cytotoxicity, nonpermissive temperature; H1299 p53-null (neo) cells, 39C, ATPlite viability, 24 h; Potency, µM (highest dose often 46.1 µM), inactives show at the highest dose activity, negative = cell killing, hits mostly cytotoxic; actives 0.97% (n = 55,000); AID 904;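 note: 0% = DMSO only and -100% = full killing by 100 µM tamoxifen; nearly all actives have a fitted effect of over 50% in size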
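Following overnight plating at 37C (600 cells/well), H1299-neo or H1299-p53A138V cells are dosed up to 46 uM. Incubation lasts 24 hr at 39C before ATP detection.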
p53null 32C tox: kills p53 null cells at the permissive temperature; H1299-neo p53 null cells, ATP luminescence, 24 h, 32C; Potency, µM (highest dose often 46.1 µM), for the others: at the highest dose activity change, negative = cytotoxicity, most hits filed as cytotoxic; actives 0.62% (n = 55,000);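 note: 0% = DMSO only and -100% = full killing by 100 µM tamoxifen; nearly all actives have a fitted effect of over 55% in size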
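Overnight 37C seeding (600 cells/well) of H1299-neo preceded a 24 hr, 32C exposure to compounds up to 46 uM. ATP levels, read by luminescence after 20 min at RT, indicated surviving cells.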
FH mod: Identification of activators of human fumarate hydratase by quantitative high-throughput screening; Fumarate hydratase, mitochondrial (Homo sapiens), P07954; FH coupled MDH/diaphorase resazurin fluorescence, 15 min; Potency, µM (series often up to 79.9 µM), for inactives: at the highest dose activity change, negative = inhibition, hits mostly inhibitors; actives 0.22% (n = 54,000); note: the screen sought activators but most active calls are inhibition curves; nearly all actives have a fitted effect of over 45% in size
Target sequence (P07954 whole entry, looked up): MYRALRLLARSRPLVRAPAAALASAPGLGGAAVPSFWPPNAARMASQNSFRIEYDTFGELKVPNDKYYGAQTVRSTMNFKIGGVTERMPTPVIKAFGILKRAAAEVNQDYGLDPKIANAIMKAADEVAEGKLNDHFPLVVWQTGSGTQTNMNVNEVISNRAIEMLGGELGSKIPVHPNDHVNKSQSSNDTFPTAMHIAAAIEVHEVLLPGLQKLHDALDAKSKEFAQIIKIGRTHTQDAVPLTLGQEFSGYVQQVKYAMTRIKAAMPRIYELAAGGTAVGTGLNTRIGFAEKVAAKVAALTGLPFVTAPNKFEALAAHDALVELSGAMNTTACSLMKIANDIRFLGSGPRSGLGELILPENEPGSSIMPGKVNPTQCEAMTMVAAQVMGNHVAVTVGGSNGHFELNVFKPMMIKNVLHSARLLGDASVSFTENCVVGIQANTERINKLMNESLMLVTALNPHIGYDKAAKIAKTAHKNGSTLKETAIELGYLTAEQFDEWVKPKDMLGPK
* = called active by the depositor; [ ] = remark or other dose. A selection: hits, their analogues and other compounds. The true share with any hit is near 1.2%. Calls come from the whole dose curve; as a rule, active = well fitted curve in the direction sought with a large enough effect; inconclusive = small, poorly fitted or top-dose-only effect, or another doubt; inactive = no such curve, though single readings can be large; an effect the other way counts as inactive or inconclusive. Unless noted, % is set by controls: 0 for no effect and ±100 for the full control effect; potency is the fitted concentration of half-maximal effect.

Results for COc1ccc2nc3sc(C(=O)Nc4cc(Cl)c(OC)cc4OC)cc3cc2c1 ?
p53null 39C tox: 10µM*; p53null 32C tox: -9%; FH mod: -1%

What do the screens show for `CCOc1ccc(CCNC(=O)c2cc3cc4cc(OC)ccc4nc3s2)cc1OCC`?
p53null 39C tox: -5%; p53null 32C tox: -19%; FH mod: -6%

Results for CCc1ccc(-n2c(SCc3ccccc3Cl)nc3[nH]ncc3c2=O)cc1 ?
p53null 39C tox: 18µM*; p53null 32C tox: inconclusive; FH mod: inconclusive

What do the screens show for `Cc1ccccc1C(C(=O)NC1CCCC1)N(C(=O)Cn1cnc2ccccc21)c1cccc(F)c1` (stereo unspecified)?
FH mod: 1%[53.3 µM]

How did O=c1cc(CN2CCOCC2)occ1OCCCCCSc1ccnc2cc(C(F)(F)F)ccc12 do in these assays?
FH mod: -15%

How did COc1cc2c(cc1OC)CC(=O)N(CCCNC[C@H]1Cc3cc(OC)c(OC)cc31)CC2 do in these assays?
FH mod: -2%

Results for Cc1ccc(-c2cn3ccc(C)cc3n2)cc1 ?
p53null 39C tox: 0.79µM*; p53null 32C tox: 0.63µM*; FH mod: 19%

How did CCn1c(-c2nonc2N)nc2cncc(CNC3CCNCC3)c21 do in these assays?
FH mod: 14%

What do the screens show for `OC[C@H]1O[C@@H](Oc2cc(O)c3c(c2)O[C@@H](c2ccc(O)cc2)[C@H](O)C3)[C@H](O)[C@@H](O)[C@@H]1O`?
FH mod: 1%[53.3 µM]

How did CCOC(=O)c1cccc(NC(=O)c2ccc3c(Cl)c4c(nc3c2)CCC4)c1 do in these assays?
p53null 39C tox: 0.4µM*; p53null 32C tox: inconclusive; FH mod: -18%

Results for CCN(CC)CCn1c(=N)n(CCOc2ccccc2Cl)c2ccccc21 ?
p53null 39C tox: 3.2µM*; p53null 32C tox: -21%; FH mod: 0%

How did COc1c2c(c(C)c3c1C(=O)OC3)OC1(C)CC(O)C(C(C)(C)O)C(C)(CCC(=O)O)C1C2 (stereo unspecified) do in these assays?
FH mod: 3%[53.3 µM]

How did O=c1[nH]sc2cc(Cl)ccc12 do in these assays?
FH mod: 0%[53.3 µM]

What do the screens show for `CCN1CCN(c2ncnc3c2cnn3-c2ccc(C)cc2)CC1`?
p53null 39C tox: 17%; p53null 32C tox: -18%; FH mod: -1%

What do the screens show for `CCC[C@@H](C=O)NC(=O)[C@H](CC(C)C)NC(=O)[C@H](CC(C)C)NC(=O)OCc1ccccc1`?
FH mod: -6%[53.3 µM]

Results for Cc1noc2c1-c1ccccc1C(c1ccc(Cl)cc1)=N[C@H]2CC(N)=O ?
FH mod: 12%

How did COc1ccc(CNCCC(c2ccc3c(c2)OCO3)c2ccccc2OC)cc1 (stereo unspecified) do in these assays?
p53null 39C tox: 13µM*; p53null 32C tox: 4%; FH mod: -6%

What do the screens show for `COc1ccc(C2c3c(-c4ccccc4O)n[nH]c3C(=O)N2Cc2ccco2)cc1` (stereo unspecified)?
p53null 39C tox: 24%; p53null 32C tox: 28%; FH mod: inconclusive

How did Cc1ccc(-c2cc(C(=O)N3CCN(c4ccccc4)CC3)c3ccccc3n2)cc1C do in these assays?
p53null 39C tox: inconclusive; p53null 32C tox: 13µM*; FH mod: -11%

How did Cc1csc2nc(COC(=O)c3cccc(NC(=O)COc4ccccc4Cl)c3)cc(=O)n12 do in these assays?
p53null 39C tox: 6.3µM*; p53null 32C tox: inconclusive; FH mod: 3%

Results for CCN(c1ccc(C)cc1)S(=O)(=O)c1nnc(NC(=O)c2cccs2)s1 ?
p53null 39C tox: inconclusive; p53null 32C tox: 8%; FH mod: -5%

Results for O=C(O)c1ccc(-c2cc3cccnc3c(-c3ccc4nonc4c3)n2)cc1 ?
FH mod: -1%[53.3 µM]
